Compound activity (PubChem)
This is a sample that favours compounds with a hit; in the whole collection about 1.8% have one here.
TrxR1 substrate: is turned over as a substrate by rat TrxR1; Potency, µM (series often up to 114 µM), for inactives: top-dose activity change, negative = substrate turnover; purified TrxR1 substrate turnover, NADPH consumption readout; AID 588456; actives 0.01% (n = 390,000); O89049; note: % is set by controls: 0 for no effect and ±100 for the full control effect; nearly all actives have a fitted effect of over 50% in size
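Rat TrxR1, dispensed at 90 nM, was prereduced with 400 uM NADPH (final) for 5 min at ~22 deg C, then incubated with compound 15 min before 400 uM selenite. A first-read NADPH fluorescence drop versus no-compound background flagged substrates.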
TrxR1 inh: rat TrxR1 inhibition; O89049; recombinant rTrxR1, NADPH fluorescence consumption, selenite substrate; Potency, µM (top dose mostly 114 µM), inactives show at the highest dose activity change, negative = inhibition, most hits filed as inhibitors; actives 1% (n = 390,000); note: % is set by controls: 0 for no effect and ±100 for the full control effect; nearly all actives have a fitted effect of over 65% in size
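Rat TrxR1 (90 nM in the dispensed reagent) was pre-reduced with 400 uM NADPH for 5 min at room temperature, then incubated with compound for 15 min. After 400 uM selenite was added, NADPH fluorescence (Ex 340/Em 450 nm) was followed for 8 min.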
VDR inh: blocks the human vitamin D receptor. P11473. VDR-SRC2-3 peptide fluorescence polarization, 2 h. Potency, µM, for the others: max response, negative = inhibition, hits mostly inhibitors. actives 0.93% (n = 400,000); note: % is set by controls: 0 for no effect and ±100 for the full control effect
Target sequence (P11473 whole entry, looked up): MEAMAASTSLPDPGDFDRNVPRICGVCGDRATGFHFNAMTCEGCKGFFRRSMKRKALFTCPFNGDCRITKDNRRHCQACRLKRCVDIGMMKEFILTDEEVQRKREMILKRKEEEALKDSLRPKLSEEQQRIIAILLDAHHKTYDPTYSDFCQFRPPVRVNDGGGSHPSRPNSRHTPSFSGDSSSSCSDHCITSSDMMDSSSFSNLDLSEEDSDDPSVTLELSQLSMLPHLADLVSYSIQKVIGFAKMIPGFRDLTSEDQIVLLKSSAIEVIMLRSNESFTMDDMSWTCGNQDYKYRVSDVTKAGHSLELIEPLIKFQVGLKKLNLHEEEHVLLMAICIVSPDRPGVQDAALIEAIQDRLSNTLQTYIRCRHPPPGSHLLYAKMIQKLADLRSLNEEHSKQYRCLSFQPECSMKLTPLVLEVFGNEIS
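After 23 nl compound addition and a short centrifugation, plates sat for 2 hours at ambient temperature; polarization of fluorescence then indicated loss of VDR binding to peptide SRC2-3.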
Vif-A3F inh: blocks the Vif interaction with APOBEC3F. Potency, µM (titrated, usually from 46.1 µM), for the others: at the highest dose activity, negative = active. AID 602313. HeLa A3F-eYFP + Vif (tagged APOBEC3F with the HIV-1 protein that degrades it), YFP fluorescence increase. actives 0.2% (n = 390,000); note: % of control where 0% means no effect; nearly all actives have a fitted effect of over 65% in size
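HeLa cells stably expressing Vif plus C-terminally eYFP-tagged A3F were seeded, incubated overnight at 37 deg C, dosed with compound, incubated overnight again at 37 deg C. Yellow fluorescence (Ex 488/Em 500-530) reported blocked Vif-mediated A3F-eYFP degradation.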
Vif-APOBEC3G blk: inhibitors of Vif-APOBEC3G interaction; Q9HC16; HeLa A3G-eYFP + Vif (tagged APOBEC3G with the HIV-1 protein that degrades it), YFP fluorescence, overnight; Potency, µM (series often up to 46.1 µM), for the others: at the highest dose activity, negative = active, hits mostly inhibitors; AID 602310; actives 0.076% (n = 410,000); note: % is set by controls: 0 for no effect and ±100 for the full control effect; nearly all actives have a fitted effect of over 60% in size
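HeLa cells stably expressing Vif and C-terminally eYFP-tagged A3G, seeded overnight at 37 deg C, then exposed to compound by pintool overnight at 37 deg C. Rise in yellow fluorescence (Ex 488/Em 500-530, Acumen) marks blocked Vif-driven A3G degradation.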
An asterisk follows results filed as active; ? = inconclusive; / = not tested or not shown; [ ] = dose if it differs, or a comment. Calls come from the whole dose curve; as a rule, active = well fitted curve in the direction sought with a large enough effect; inconclusive = small, poorly fitted or top-dose-only effect, or another doubt; inactive = no such curve, though single readings can be large; an effect the other way counts as inactive or inconclusive. Potency is the fitted concentration of half-maximal effect.

SMILES	TrxR1 substrate	TrxR1 inh	VDR inh	Vif-A3F inh	Vif-APOBEC3G blk
Cc1cc(C)cc(S(=O)(=O)c2cnc3ccccc3n2)c1	2%[57.1 µM]	11%[57.1 µM]	40µM*	8%	-4%
Cc1cc(O)c(C(=O)/C=C/c2ccc(Cl)cc2)c(=O)o1	1%[57.1 µM]	-20%[57.1 µM]	?	?	-10%
COc1ccc(N2CSC3=C(C#N)C(c4cccc(OC)c4OC)CC(=O)N3C2)cc1 (centres undefined)	-6%[57.1 µM]	?	20µM*	-6%	-7%
CCOC(=O)COn1c(=O)c(-c2ccco2)[n+]([O-])c2ccccc21	8%	8.9µM*	-16%	1%	0%
Cc1cc2c(cc1C)N[C@]1(C[C@H]3CCCC(=O)N4CC[C@@H](C1)[C@@H]34)C(=NC1CCCCC1)N2	-2%	3%	/	/	0%
COC(=O)c1ccc(O)cc1	11%[57.1 µM]	3%[57.1 µM]	-14%	-11%	1%
CC(=O)OCC(NC(=O)C(C)NC(=O)OC(C)(C)C)C1OC(n2ccc(=O)[nH]c2=O)C(OC(C)=O)C1OC(C)=O (centres undefined)	-5%	2%	-10%	/	1%
NC(N)=NCCC[C@H](N)C(=O)NCC(=O)N[C@@H](CC(=O)O)C(=O)O	/	/	8%	/	/
Cc1cc(Sc2nnc(N)s2)c2ccccc2n1	3%	8.9µM*	-11%	-4%	?
C=CCOC(=O)C(=O)/C=C/c1coc2ccccc2c1=O	108%	16%	14µM*	-23%	-17%
COc1ccc(-c2nc(S(=O)(=O)c3ccc(C)cc3)c(N3CCCCC3)o2)cc1	6%	?	89µM*	7%	5%
COc1cccc(Nc2nc3cc(C)ccc3nc2NS(=O)(=O)c2ccc(Cl)cc2)c1	-2%[57.1 µM]	10%[57.1 µM]	4%	-4%	-10%
Clc1ccc(C2Nc3cccc4cccc(c34)N2)cc1	5%	35µM*	-8%	23%	-8%
COc1cc(NCCC(=O)c2cccs2)c(OC)cc1Cl	8%[57.1 µM]	18µM*	18%	-7%	-6%
Nc1ccc2oc(Cc3ccc(Cl)cc3)nc2c1	1%	50µM*	79µM*	/	/
Nc1ccc(C(=O)OCC(=O)NC2CC2)cc1[N+](=O)[O-]	0%	17%	-14%	0%	-5%
O=C1Nc2ccccc2SC1=Cc1ccccc1	/	/	/	-3%	-7%
O=C(N[C@@H](Cc1ccccc1)C(=O)O)c1ccc(C(F)(F)F)cc1	4%[57.1 µM]	23%[57.1 µM]	-7%	4%	0%
CCn1c(C(=O)N2CCCC(C(=O)NCCCOC)C2)cc2sccc21 (centres undefined)	-5%	-8%	16%	-4%	2%
O=[N+]([O-])c1cc(S(=O)(=O)C(F)(F)F)ccc1Sc1nc2ccccc2[nH]1	-13%	8.9µM*	?	1%	-18%
O=C(CSc1ccc(-c2ccco2)nn1)N1CCCC1	2%	45µM*	-2%	-1%	2%
O=c1c(O)cc(C2Oc3cc(O)cc(O)c3CC2O)cc2c(C3Oc4cc(O)cc(O)c4CC3O)cc(O)c(O)c12 (centres undefined)	/	/	3.5µM*	/	/
CC(=O)OC(C(=O)Nc1nccs1)c1ccccc1 (centres undefined)	-6%[57.1 µM]	8%[57.1 µM]	20%	-2%	-2%
COc1cc(C/C=C\c2ccccc2)c(OC)cc1O	/	/	45µM*	/	/
COC(=O)c1c(-c2ccc(OC)cc2)oc2ccccc12	112%[57.1 µM]	139%	?	7%	-5%
CC(=O)NC(c1cccs1)c1cc(F)c2cccnc2c1O (centres undefined)	0%	4%	-16%	10µM*	?
O=S(=O)(NCc1ccccc1)c1ccc(Cl)cc1	-3%	-3%	-6%	-8%	0%
C[C@H](NC(=O)[C@@H]1CSC2c3ccccc3C(=O)N21)C(=O)NC1CCCCC1 (some centres undefined)	0%	17%	-2%	0%	-3%
O=C(CCC(=O)c1ccc(F)cc1)OCc1nnc(-c2ccc([N+](=O)[O-])cc2)o1	-12%	50µM*	?	-15%	0%
